From PubChem BioAssay AID720697 (Broad Institute, 2013) come the findings set out here.

Each structure is given as a SMILES string. Entries with a potency or affinity are not part of this list. Results filed as inconclusive are left out. Unmarked numbers belong to inactive results.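 Rule for the calls: active = signal loss with fitted half-maximal concentration at or below twice the top valid tested dose in every test run; inconclusive = runs disagree, flat 30 to 70% signal loss, or poor fit; inactive = all runs flat, opposite direction, or potency beyond limit.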

This assay in a line: HEK293T cytotoxicity, dose response, cytotoxicity control for miR-122 modulator project, cell-based, inhibitor set, cherry-pick, set 2 (AID 720697).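 Note: 0% = median of neutral control wells and -100% = MG132 positive control wells.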 The following applies: HEK293T viability, CellTiter-Glo luminescence, 48 h; series mostly up to 26 µM; activity change, negative = cytotoxicity: at the top concentration.
On to `CNC(=O)C[C@H]1CC[C@@H]2[C@H](COc3ccc(NS(=O)(=O)c4ccc(F)cc4)cc3C(=O)N2C)O1`, for which the “activity change, negative = cytotoxicity” value is -13.9%.

For `Cc1cc(CN(C)C(=O)c2cc(COc3ccc4ncccc4c3)on2)on1`, the “activity change, negative = cytotoxicity” value is 15.5%.

As to `O=C(Nc1ccc(Cl)cc1)N1C[C@H]2[C@@H](c3ccccc31)[C@H](CO)N2CC1CCCCC1`, the “activity change, negative = cytotoxicity” value is -67.3%.

On to `C[C@H](CO)N1C[C@H](C)[C@@H](CN(C)CC2CCCCC2)OCCCC[C@H](C)Oc2ccc(NC(=O)Nc3cccc4ccccc34)cc2C1=O`, for which the “activity change, negative = cytotoxicity” value was -41.4%.

As to `Cc1nnc(NC(=O)CSc2nc(C(C)C)nc3sc(C)c(C)c23)s1`, the “activity change, negative = cytotoxicity” value is -23.9%.

As for `N=c1c2c(-c3ccccc3)c(-c3ccccc3)n(Cc3ccccc3)c2ncn1CCO`, the “activity change, negative = cytotoxicity” value was -63%.

On to `CCCNC(=O)N1C[C@@H]2[C@H](c3ccccc31)[C@@H](CO)N2Cc1cc(F)ccc1F`, for which the “activity change, negative = cytotoxicity” value was 30.6% [at 23.5 µM].

For the molecule `CO[C@H]1CN(C)C(=O)c2cc(NC(=O)Nc3ccc(Cl)c(Cl)c3)ccc2OC[C@@H](C)NC[C@@H]1C`, the “activity change, negative = cytotoxicity” value is -6.02%.

In the case of `COC(=O)C[C@@H]1CC[C@H]2[C@@H](COc3ccc(NC(=O)Nc4ccccc4C)cc3C(=O)N2C)O1`, the “activity change, negative = cytotoxicity” value is 87.2%.

Consider `OC(c1cc(C(F)(F)F)nc2c(Cl)cc(Cl)cc12)C1CCCCN1` (centres undefined), for which the “activity change, negative = cytotoxicity” value was -42.2%.

`Cc1ccc(-c2cnc3c(c2)C(=O)N([C@H](C)CO)C[C@@H](C)[C@H](CN(C)CC2CCCCC2)O3)cc1`: the “activity change, negative = cytotoxicity” value was 80.6%.

On to `C/C=C/c1ccc([C@@H]2[C@@H](CO)N(C(C)=O)[C@@H]2CN(C)C(=O)c2ccccn2)cc1`, for which the “activity change, negative = cytotoxicity” value was 203%.

For the molecule `CN1C(=O)c2cc(NC(=O)c3ccc4c(c3)OCO4)ccc2OC[C@@H]2O[C@@H](CC(=O)O)CC[C@@H]21`, the “activity change, negative = cytotoxicity” value is 14.4%.

In the case of `COc1ccc(S(=O)(=O)Nc2cccc3c2O[C@H](CN(C)CC2CCCCC2)[C@@H](C)CN([C@H](C)CO)C3=O)cc1`, the “activity change, negative = cytotoxicity” value is 94.8%.

Turning to `Cc1cc(C)c2c(c1)/C(=C/C(=O)c1ccc(Br)s1)C(=O)N2`, the “activity change, negative = cytotoxicity” value is 18%.

Regarding `Cc1ccc(NCC(=O)c2ccccc2)cc1Cl`, the “activity change, negative = cytotoxicity” value is 23.8%.

Take `COC(=O)C[C@@H]1CC[C@@H]2[C@@H](COc3ccc(NS(=O)(=O)c4ccccc4F)cc3C(=O)N2C)O1`: the “activity change, negative = cytotoxicity” value is 61.1%.

Regarding `CC(=O)N1[C@@H](CO)[C@@H](c2ccccc2)[C@@H]1CNC(=O)CN1CCOCC1`, the “activity change, negative = cytotoxicity” value is -30.7%.

On to `CN1C(=O)c2cc(NC(=O)c3cccs3)ccc2OC[C@H]2O[C@@H](CC(=O)NCCN3CCCCC3)CC[C@H]21`, for which the “activity change, negative = cytotoxicity” value was -3.62%.

For the molecule `COC(=O)c1c(N)nc(C)n1-c1ccc(OC)cc1`, the “activity change, negative = cytotoxicity” value is 55.2%.

Take `Cc1ccccc1-c1ccc2c(c1)O[C@@H](CN(C)C(=O)Nc1ccc(F)cc1)[C@@H](C)CN([C@@H](C)CO)S2(=O)=O`: the “activity change, negative = cytotoxicity” value is 66.7%.

Regarding `CC(C)c1ccc(NC(=O)C[C@H]2CC[C@H]3[C@@H](COc4ccc(NC(=O)Nc5ccc(F)c(F)c5)cc4C(=O)N3C)O2)cc1`, the “activity change, negative = cytotoxicity” value is -6.32%.

As to `O=C(NC[C@H]1[C@H](c2ccccc2)[C@H](CO)N1CC1CCCC1)c1ccncc1`, the “activity change, negative = cytotoxicity” value is 91% [at 23.5 µM].

On to `CC(=O)c1cccc(S(=O)(=O)NCC2CCCCC2)c1`, for which the “activity change, negative = cytotoxicity” value was -3.45%.

Turning to `C/C=C/c1ccc([C@H]2[C@H](CO)N[C@@H]2CN(CC)C(=O)c2cccnc2)cc1`, the “activity change, negative = cytotoxicity” value was 72.5%.

Regarding `CC(=O)Nc1ccc2c(c1)C(=O)N(C)[C@H]1CC[C@@H](CC(=O)NCc3ccc4c(c3)OCO4)O[C@@H]1CO2`, the “activity change, negative = cytotoxicity” value was 125% [at 23.5 µM].

In the case of `COc1ccc(OC)c(Nc2cc(C)nc3ccc(C)cc23)c1`, the activity change, negative = cytotoxicity was -30% [at 6 µM].

In the case of `C/C=C/c1ccc([C@H]2[C@@H](CO)N[C@@H]2CN(CC(C)C)C(=O)c2ccccn2)cc1`, the “activity change, negative = cytotoxicity” value was 83.9%.

With `CC(=O)N(C)C[C@@H]1[C@@H](c2ccc(-c3cccc(C#N)c3)cc2)[C@H](CO)N1C(C)=O`, the “activity change, negative = cytotoxicity” value is -15.5%.

As for `COc1nnc(-c2ccc(N3CCOCC3)c(NC(=O)c3ccccc3)c2)c2ccccc12`, the “activity change, negative = cytotoxicity” value is -5.55%.

Regarding `CCC(=O)N1C[C@H]2[C@@H](c3ccccc31)[C@H](CO)N2C(=O)Nc1ccccc1F`, the “activity change, negative = cytotoxicity” value was -17.6% [at 23.5 µM].

`CNC(=O)C[C@@H]1CC[C@@H]2[C@@H](COc3ccc(NC(=O)Nc4ccccc4OC)cc3C(=O)N2C)O1`: the “activity change, negative = cytotoxicity” value is 43.5%.

Regarding `Cc1nn(C)cc1NC(=O)C[C@@H]1CC[C@H]2[C@@H](COc3ccc(NC(=O)Nc4cccc(Cl)c4)cc3C(=O)N2C)O1`, the “activity change, negative = cytotoxicity” value was 78.7%.

For `CCOC(=O)c1nc(C)n(-c2ccc(Cl)cc2Cl)n1`, the “activity change, negative = cytotoxicity” value was 63%.

Consider `CC(=O)N1[C@H](CN(C)S(=O)(=O)c2ccccc2)[C@H](c2ccccc2)[C@@H]1CO`, for which the “activity change, negative = cytotoxicity” value is 127%.

As to `C/C=C/c1ccc([C@@H]2[C@H](CO)N[C@H]2CN(CC)C(=O)CN2CCOCC2)cc1`, the “activity change, negative = cytotoxicity” value was 47%.

Take `O=C(COC(=O)Cc1ccc(S(=O)(=O)N2CCOCC2)s1)Nc1ccc2c(c1)OCO2`: the “activity change, negative = cytotoxicity” value was 61.9%.

Take `COc1cccc(S(=O)(=O)N(C)C[C@@H]2Oc3cc(C4=CCCC4)ccc3S(=O)(=O)N([C@H](C)CO)C[C@@H]2C)c1`: the “activity change, negative = cytotoxicity” value was -8.81%.

Regarding `CCCCN(CCCC)C(=O)CN(C)S(=O)(=O)c1ccc2c(c1)n(C)c(=O)c(=O)n2C`, the “activity change, negative = cytotoxicity” value is 84%.
